Drawing on PubChem BioAssay (Tox21), this text covers Potency for nine compounds.

Values joined by “and” are separate entries in the source; they are usually repeats but may differ in a detail not shown here. Equal values may be shown once. Results filed as inconclusive are left out. A structure can be active in one record and inactive in another. Active and inactive are the calls of the source. Unless noted, calls come from the whole dose curve.

Test [1] can be described thus: Nuclear factor erythroid 2-related factor 2/antioxidant responsive element (Nrf2/ARE) small molecule agonists: qHTS cell viability counter screen in human keratinocytes (AID 1919968; active = well fitted curve in the direction sought with a large enough effect in the repeat runs; an effect the other way counts as inactive or inconclusive; note: nearly all actives have a fitted effect of over 55% in size; note: potency is the fitted concentration of half-maximal effect). An outline of the steps:
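Viability counter-screen: KeratinoSens reporter cells, DMSO-delivered compounds, 23 h at 37 C, CellTiter-Fluor fluorescence.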

The target in test [2] is Gonadotropin-releasing hormone receptor (Homo sapiens) (UniProt P30968). The test is described as follows: Human gonadotropin-releasing hormone receptor (GnRHR) small molecule agonists, calcium flux assay in GnRHR-HEK293 cells (AID 1920063). Note: nearly all actives have a fitted effect of over 35% in size. Summed up:
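Tox21-format agonist screen using human GnRHR-expressing HEK293 cells and a fluorescent calcium dye; kinetic 3-min fluorescence reading after compound addition, 15-point concentration series run in triplicate.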

For test [3], the target named is KiSS-1 receptor (Homo sapiens) (UniProt Q969F8). The test is described as follows: Human kisspeptin (KISS1R) small molecule agonists, calcium flux assay in KISS1R-HEK293 cells (AID 1920064; active = well fitted curve in the direction sought with a large enough effect in the repeat runs; an effect the other way counts as inactive or inconclusive). An outline of the steps:
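Intracellular calcium mobilization in KISS1R-HEK293 cells was recorded by fluorescence (Ex/Em 480/540) for 3 min following compound addition to cells pre-loaded 1 h with calcium dye.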

Test [4] can be described thus: G protein-coupled receptor (GPCR) small molecule agonists, calcium flux assay: HEK293 wild type cell line counter screen (AID 1920065). Summed up: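 In this agonist-mode screen, ATP is the positive control and DMSO the vehicle. Cells grow 18 h before a 1 h dye incubation at 37 C; signal is taken at Ex/Em 480/540 over 3 min.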
A short description of test [5]: p53 small molecule agonists, cell-based qHTS assay with human liver microsomes: qHTS cell viability counter screen (AID 1963579). Note: nearly all actives have a fitted effect of over 45% in size. Note: potency is the fitted concentration of half-maximal effect. Summed up: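 p53RE-bla cells, 4,000/well, dosed 5 hours after plating, with human liver microsomes (0.5 mg/mL final) plus NADPH (0.5 mg/mL final), 16 hours at 37 C. Viability read as CellTiter-Glo luminescence after 30 min at room temperature.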

A short description of test [6]: p53 small molecule agonists, cell-based qHTS assay with rat liver microsomes: qHTS cell viability counter screen (AID 1963580). Note: nearly all actives have a fitted effect of over 45% in size. An outline of the steps: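 In HCT-116 cells carrying a p53 response element-bla reporter, compounds were metabolically activated in situ by rat liver microsomes with NADPH over 16 h. Cell ATP content then served as the cytotoxicity measure.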

Test [7] can be described thus: p53 small molecule agonists, cell-based qHTS assay: qHTS cell viability counter screen (AID 1963581). Note: nearly all actives have a fitted effect of over 45% in size. Note: potency is the fitted concentration of half-maximal effect. Summed up:
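Compounds are pinned onto HCT-116 p53RE-bla cells and left 16 h at 37 C. Following the reporter FRET read, ATP is quantified by CellTiter-Glo luminescence after 30 min at room temperature.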

Test [8] has as its target 5-hydroxytryptamine receptor 2A (Homo sapiens) (UniProt P28223). As to the kind of experiment: 5-hydroxytryptamine receptor 2A (HTR2A) small molecule antagonists, cell-based qHTS assay (AID 1963586). Note: nearly all actives have a fitted effect of over 45% in size. Note: potency is the fitted concentration of half-maximal effect. An outline of the steps: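 Antagonist-mode intracellular calcium assay: DOI (4 nM) added after 5 min compound pre-incubation at room temperature to dye-loaded HTR2A-CHO cells. Fluorescence followed for 3 min, sampled every second.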

For test [9] the target is unchanged. The test is described as follows: 5-hydroxytryptamine receptor 2A (HTR2A) small molecule agonists, cell-based qHTS assay (AID 1963587). Note: nearly all actives have a fitted effect of over 30% in size. Summed up: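 HTR2A-CHO cells, plated 18 h at 37 C/5% CO2, dye-loaded 1 h at 37 C; compounds in DMSO added by pin tool (agonist mode). Intracellular calcium flux read as kinetic fluorescence on FDSS over 2 min at 1 s intervals.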

Test [10] addresses Muscarinic acetylcholine receptor M1 (Homo sapiens) (UniProt P11229). The test is described as follows: Cholinergic receptor muscarinic 1 (CHRM1) small molecule antagonists, cell-based qHTS assay (AID 1963588). Note: nearly all actives have a fitted effect of over 40% in size. Summed up: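 CHRM1-CHO calcium-flux assay, antagonist mode. Cells were seeded 18 h, dye-loaded 1 h at 37 C and given compound for 5 min at RT, then acetylcholine was added at 50nM. FDSS fluorescence was read 3 min; 15 concentrations, three runs.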

Test [11] shares this target. As to the kind of experiment: Cholinergic receptor muscarinic 1 (CHRM1) small molecule agonists, cell-based qHTS assay (AID 1963589). Note: nearly all actives have a fitted effect of over 35% in size. An outline of the steps:
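Stable CHRM1-CHO cells (human receptor) were incubated 18 h, dye-loaded for 1 h at 37 C and exposed to test compounds for agonist activity, with calcium-dependent fluorescence followed kinetically.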

Test [12] in a line: cAMP Responsive Elements (CRE) small molecule agonists, cell-based qHTS assay (AID 1963590). An outline of the steps: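 FRET-based beta-lactamase readout (LiveBLAzer B/G, 2 h RT) quantified CRE activation in HEK 293T CRE-bla cells after 3 h treatment with DMSO-dissolved compounds.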
Test [13] in a line: cAMP Responsive Elements (CRE) small molecule antagonists, cell-based qHTS assay (AID 1963591; active = well fitted inhibition curve with a large enough effect in the signal ratio in the repeat runs, not every such curve was filed as active; the % refers to the signal ratio). Summed up:
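qHTS in CRE-bla HEK 293T cells: compound in DMSO, then 0.25 uM NKH477 (final), 3 h at 37 °C/5% CO2; beta-lactamase FRET read-out after 2 h substrate incubation.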

Test [14] concerns the target Beta-2 adrenergic receptor (Homo sapiens) (UniProt P07550). The test is described as follows: Adrenergic beta2 receptor (ADRB2) small molecule antagonists, cell-based qHTS assay (AID 1963592). Note: series mostly up to about 92 µM; nearly all actives have a fitted effect of over 50% in size. Summed up:
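Cells (CHO, stable ADRB2 overexpression) incubated 18-20hr at 37C; compounds added from DMSO; agonist mix (1nM isoproterenol, 100uM IBMX, 25uM Ro-20-1724) added; 0.5hr RT; d2-cAMP and anti-cAMP-cryptate added; 1hr RT; 665/615 nm read.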

Test [15] shares this target. The test is described as follows: Adrenergic beta2 receptor (ADRB2) small molecule agonists, cell-based qHTS assay (AID 1963593).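 Note: CHO cells stably overexpressing human ADRB2.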 An outline of the steps: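 CHO cells stably over-expressing ADRB2 were plated overnight at 37C, then dosed with compounds plus a stimulation mix containing 100uM IBMX and 25uM Ro-20-1724 for 0.5hr at room temperature. cAMP was measured by HTRF competition, 1hr.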

The target of test [16] is D(2) dopamine receptor (Homo sapiens) (UniProt P14416). The test is described as follows: Dopamine D2 receptor (DRD2) small molecule antagonists, cell-based qHTS assay (AID 1963595; active = well fitted inhibition curve with a large enough effect in the signal ratio in the repeat runs, with a control signal flat; the % refers to the signal ratio). Summed up:
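DRD2-HEK293; 0.1 mM Ro20-1724; cpd 10 min RT; NKH477 200 nM + quinpirole 12 nM, 30 min RT; HTRF cAMP (cAMP-d2/anti-cAMP cryptate), 665/620 nm ratio after 1 h.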

Test [17] can be described thus: p53 small molecule agonists, cell-based qHTS assay with human liver microsomes (AID 1963577). Summed up: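 p53RE-bla cells, 4,000/well, compound added after 5 h, with human liver microsomes 0.5 mg/mL and NADPH 0.5 mg/mL final; 16 h at 37 C, then LiveBLAzer 2 h RT, fluorescence.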
Test [18] is described as follows: p53 small molecule agonists, cell-based qHTS assay with rat liver microsomes (AID 1963578). An outline of the steps: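 p53RE-bla cells, 4,000/well, pre-incubated 5 h, then given compounds plus rat liver microsomes (0.5 mg/mL final) and NADPH (0.5 mg/mL final). Incubation 16 h at 37 C; beta-lactamase reporter read by LiveBLAzer fluorescence after 2 h at room temperature.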

Test [19] can be described thus: p53 small molecule agonists, cell-based qHTS assay (AID 1963582; active = well fitted activation curve with a large enough effect in the signal ratio in the repeat runs, not every such curve was filed as active; the % refers to the signal ratio). An outline of the steps: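 Agonist activity was scored from beta-lactamase FRET fluorescence in p53RE-bla cells treated 16 h at 37 C with compounds in DMSO, substrate incubation being 2 h at room temperature.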
The target in test [20] is D(2) dopamine receptor (Homo sapiens) (UniProt P14416). As to the kind of experiment: Dopamine D2 receptor (DRD2) small molecule agonists, cell-based qHTS assay (AID 1963594). Note: nearly all actives have a fitted effect of over 35% in size. Summed up:
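HEK293 cells stably expressing DRD2 were cultured 24 h at 37 C, then given Ro20-1724 (0.1 mM final) and compounds for 10 min at room temperature. NKH477 (200nM) was then added for 30 min. cAMP was read by HTRF.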

Sequence of Beta-2 adrenergic receptor (Homo sapiens) (P07550 whole entry, looked up): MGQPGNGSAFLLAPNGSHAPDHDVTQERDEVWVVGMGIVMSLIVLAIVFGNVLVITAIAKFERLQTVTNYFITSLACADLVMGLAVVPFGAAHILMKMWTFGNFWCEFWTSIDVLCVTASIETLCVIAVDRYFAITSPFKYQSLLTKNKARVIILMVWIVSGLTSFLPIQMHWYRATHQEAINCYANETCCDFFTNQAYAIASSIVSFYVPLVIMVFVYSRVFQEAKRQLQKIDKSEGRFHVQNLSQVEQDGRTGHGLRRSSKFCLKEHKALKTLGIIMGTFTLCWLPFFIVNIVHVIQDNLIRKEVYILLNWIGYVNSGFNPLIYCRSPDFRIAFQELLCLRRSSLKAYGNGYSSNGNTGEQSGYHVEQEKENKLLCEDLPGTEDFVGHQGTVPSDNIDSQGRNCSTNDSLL
Sequence of D(2) dopamine receptor (Homo sapiens) (P14416 whole entry, looked up): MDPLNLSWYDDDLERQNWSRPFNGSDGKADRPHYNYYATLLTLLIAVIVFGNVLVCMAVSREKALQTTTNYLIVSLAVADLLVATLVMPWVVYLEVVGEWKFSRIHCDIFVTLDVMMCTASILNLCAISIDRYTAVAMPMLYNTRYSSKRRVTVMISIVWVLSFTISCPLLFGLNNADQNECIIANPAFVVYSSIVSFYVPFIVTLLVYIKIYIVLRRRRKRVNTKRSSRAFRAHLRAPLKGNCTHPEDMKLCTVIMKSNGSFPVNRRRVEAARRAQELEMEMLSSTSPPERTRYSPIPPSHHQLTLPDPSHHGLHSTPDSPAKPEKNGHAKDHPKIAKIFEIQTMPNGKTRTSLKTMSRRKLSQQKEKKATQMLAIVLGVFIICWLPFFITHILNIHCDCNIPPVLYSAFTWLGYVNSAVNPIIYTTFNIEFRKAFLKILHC
Sequence of Muscarinic acetylcholine receptor M1 (Homo sapiens) (P11229 whole entry, looked up): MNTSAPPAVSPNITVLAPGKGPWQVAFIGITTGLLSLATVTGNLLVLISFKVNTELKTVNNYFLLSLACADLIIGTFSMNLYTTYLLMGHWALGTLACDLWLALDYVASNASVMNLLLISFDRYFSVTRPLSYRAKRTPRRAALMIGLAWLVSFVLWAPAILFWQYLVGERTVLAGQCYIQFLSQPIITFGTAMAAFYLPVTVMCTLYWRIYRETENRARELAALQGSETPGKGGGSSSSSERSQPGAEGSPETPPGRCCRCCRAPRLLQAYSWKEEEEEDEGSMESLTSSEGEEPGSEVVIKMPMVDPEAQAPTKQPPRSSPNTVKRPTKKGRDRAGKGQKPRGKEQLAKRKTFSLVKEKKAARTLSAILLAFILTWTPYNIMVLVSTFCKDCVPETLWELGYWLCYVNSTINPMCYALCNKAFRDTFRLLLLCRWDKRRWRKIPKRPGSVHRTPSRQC
Sequence of KiSS-1 receptor (Homo sapiens) (Q969F8 whole entry, looked up): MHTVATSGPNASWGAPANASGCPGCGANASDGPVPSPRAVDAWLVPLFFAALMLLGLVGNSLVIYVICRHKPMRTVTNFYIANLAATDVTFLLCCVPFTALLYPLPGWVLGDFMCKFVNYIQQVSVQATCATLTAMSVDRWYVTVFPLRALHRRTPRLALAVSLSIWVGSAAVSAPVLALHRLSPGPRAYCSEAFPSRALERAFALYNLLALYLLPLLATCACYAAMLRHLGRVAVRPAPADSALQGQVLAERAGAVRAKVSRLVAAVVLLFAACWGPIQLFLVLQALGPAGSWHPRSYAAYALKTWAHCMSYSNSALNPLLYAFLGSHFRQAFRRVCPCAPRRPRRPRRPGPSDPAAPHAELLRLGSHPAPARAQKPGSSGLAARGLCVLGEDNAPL
Sequence of 5-hydroxytryptamine receptor 2A (Homo sapiens) (P28223 whole entry, looked up): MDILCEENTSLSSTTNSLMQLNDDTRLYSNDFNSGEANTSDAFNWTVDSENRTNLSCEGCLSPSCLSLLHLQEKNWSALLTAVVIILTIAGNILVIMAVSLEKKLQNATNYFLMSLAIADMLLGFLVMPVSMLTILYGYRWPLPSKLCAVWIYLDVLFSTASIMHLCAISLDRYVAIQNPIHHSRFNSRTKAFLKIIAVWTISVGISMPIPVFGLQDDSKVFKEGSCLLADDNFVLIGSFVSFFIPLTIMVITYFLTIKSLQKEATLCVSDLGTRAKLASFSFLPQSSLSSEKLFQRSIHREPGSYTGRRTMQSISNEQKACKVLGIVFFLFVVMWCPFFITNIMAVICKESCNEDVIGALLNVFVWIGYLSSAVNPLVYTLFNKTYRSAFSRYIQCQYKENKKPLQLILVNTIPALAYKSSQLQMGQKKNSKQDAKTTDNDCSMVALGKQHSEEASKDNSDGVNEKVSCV
Sequence of Gonadotropin-releasing hormone receptor (Homo sapiens) (P30968 whole entry, looked up): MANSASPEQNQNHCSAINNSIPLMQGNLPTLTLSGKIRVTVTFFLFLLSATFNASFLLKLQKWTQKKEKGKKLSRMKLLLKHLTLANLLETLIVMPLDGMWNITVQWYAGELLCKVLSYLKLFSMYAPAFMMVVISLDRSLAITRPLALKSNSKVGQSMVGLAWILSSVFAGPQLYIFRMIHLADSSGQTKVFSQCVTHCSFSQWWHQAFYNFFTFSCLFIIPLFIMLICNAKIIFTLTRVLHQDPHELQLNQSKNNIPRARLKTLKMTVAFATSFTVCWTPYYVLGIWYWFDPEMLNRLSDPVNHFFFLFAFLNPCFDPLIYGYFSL

In the case of `O=S(=O)(O)c1ccccc1`, the Potency entry in test [1], in test [2], in test [3], in test [4], in test [5] and in test [6] was “inactive” throughout. The Potency result in test [7], in [8], in test [9], in test [10], in test [11] and in test [12] was “inactive” in each case. In addition, the Potency result in [13], in test [14], in test [15] and in test [16] was “inactive” in each case.
Regarding `Clc1cccc(Cl)c1NC1=NCCN1`, the Potency entry in test [1], in test [2], in test [3], in [4], in test [17] and in [18] was “inactive” in each case. The Potency entry in test [5], in test [6], in test [7], in test [19], in [12] and in [13] was “inactive” in each case. The Potency result in test [14], in test [15] and in [16] was “inactive” each time.
`O=c1n(CCCN2CCN(c3cccc(Cl)c3)CC2)nc2ccccn12`: the Potency entry in test [1], in [2], in [3], in test [4], in [18] and in test [6] was “inactive” throughout. In addition, the Potency result in test [7], in test [19], in test [12], in [13], in test [14] and in [20] was “inactive” each time.
Consider `COc1ccc2cc3[n+](cc2c1OC)CCc1cc2c(cc1-3)OCO2`, for which the Potency in test [1] was 4.22 µM (active). The Potency result in test [2], in test [3], in [4], in [17] and in test [5] was “inactive” throughout.
As to `COc1ccc(-c2coc3cc(O)cc(O)c3c2=O)cc1`, the Potency result in test [1], in test [2], in test [3], in [4], in test [17] and in test [18] was “inactive” in each case. Moreover, the Potency result in test [6], in test [7], in test [19], in [9], in test [10] and in test [11] was “inactive” each time. Also, the Potency result in [20] and in [16] was “inactive” throughout. Further, in test [8], the Potency result was “inactive and 33.4 µM (active)”.
As to `CC(C)(C)OCC1CO1` (configuration not stated), the Potency entry in test [1], in [2], in test [3], in test [4], in [18] and in test [6] was “inactive” in each case. Also, the Potency result in test [7], in test [19], in test [8], in test [9], in test [11] and in test [12] was “inactive” each time. Moreover, the Potency entry in test [13], in test [14], in [15], in test [20] and in test [16] was “inactive” throughout.
For `O=C(O)c1ccccc1C(c1ccc(O)cc1)c1ccc(O)cc1`, the Potency entry in test [1], in test [2], in test [3], in [4], in [5] and in test [6] was “inactive” in each case. Further, the Potency result in test [7], in [8], in [9], in [10], in [11] and in test [12] was “inactive” throughout. Besides, the Potency result in test [13], in test [20] and in test [16] was “inactive” each time.
Turning to `O=C(c1ccc(OCCN2CCCCC2)cc1)c1c(-c2ccc(O)cc2)sc2cc(O)ccc12`, the Potency was 34.4 µM (active) and 30.6 µM (active) in test [1]; 45.8 µM (active) and inactive in test [5]; 36.4 µM (active) and inactive in test [7]. In addition, the Potency entry in test [2], in test [3], in test [4], in test [17], in test [18] and in test [6] was “inactive” each time. Further, the Potency entry in test [19], in test [14], in test [15] and in test [16] was “inactive” throughout.
In the case of `CCCC[C@H]1CN(CC2CCOCC2)C(=O)OC12CCN(C1(C)CCN(C(=O)c3c(C)ncnc3C)CC1)CC2`, the Potency result in test [1], in [2], in [3], in test [4], in [17] and in [18] was “inactive” in each case. Further, the Potency result in test [5], in test [7], in test [19], in [8], in test [9] and in [10] was “inactive” each time. For the same compound, the Potency entry in test [11], in test [12], in [13], in test [14], in test [15] and in test [16] was “inactive” throughout.
